DT40 TDP1 no CPT – qHTS for Inhibitors of human tyrosyl-DNA phosphodiesterase 1 (TDP1): qHTS in cells in absence of CPT | DT40 Tdp1-/- hTDP1 cells, no CPT, ATP luminescence, 48 h | Potency, µM (series often up to 46.2 µM), inactives show at the highest dose activity change, negative = growth inhibition, hits mostly inhibitors | 15% of 420,000 active | AID 686978, 2013; also: potency is read from the fitted curve at half-maximal effect; nearly all actives have a fitted effect of over 55% in size
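Cells were dispensed at 400 per well, compounds added by pin tool, plates incubated ≥48 hr at 37 °C, then CellTiter-Glo added for 30 min at room temperature before luminescence reading. Line: DT40 Tdp1-/- complemented with hTDP1; camptothecin omitted.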
ELG1 repair inh – blocks ELG1-dependent DNA repair in HEK293T cells | 2.3% of 330,000 active | Potency, µM (top dose mostly 46.1 µM), without a hit: top-dose activity change, negative = inhibition, most hits filed as inhibitors | HEK293T ELG1-luciferase reporter, luminescence, 16 h; DNA damage induced by 5-fluorouridine | AID 504467; also: potency is read from the fitted curve at half-maximal effect; nearly all actives have a fitted effect of over 55% in size
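Overnight (16 hr) co-exposure of 2,000 cells/well to 5-fluorouridine and compound at 37 °C preceded detection. Luciferase was quantified via ONE-Glo luminescence; loss of signal denotes inhibition.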
Giardia killer – Giardia lamblia killing; Giardia lamblia trophozoite viability; activity change, % at 7.66 µM, hits read low; 0.15% of 340,000 active; AID 540267; in the data active = activity change below about -80%; inconclusive = between about -30% and that limit;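 also: parasites exposed to compound for two days anaerobically before the ATP read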
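Each well holds 100 Giardia trophozoites and compound. After two days (48 hrs) at 37 deg C in anaerobic conditions, ATP is quantified by luminescence.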
IL-1B inflam inh – inhibitors of inflammasome signaling (IL-1 beta secretion). THP-1 LPS/ATP IL-1B secretion, AlphaLISA, 16 h; stronger effect = lower value. 4.7% of 360,000 active. activity change, % at 57.5 µM; in the data active = activity change below about -50%; inconclusive = mostly about -30% to -49%
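THP-1 cells pretreated 1 hr with compounds (up to 57.5 uM final), then stimulated with LPS (250 ng/mL final) plus ATP (1.25 mM final); secreted IL-1B measured by AlphaLISA after 16 hr, decreased signal indicating inhibition.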
TDP1 cell CPT – DT40-hTDP1 cell growth loss with CPT; chicken DT40 Tdp1-/-;hTDP1 cells + 20 nM CPT, ATP luminescence, 48 h; 12% of 420,000 active; Potency, µM (top dose mostly 46.2 µM), without a hit: at the top dose activity change, negative = growth inhibition, most hits filed as inhibitors; also: potency is read from the fitted curve at half-maximal effect; nearly all actives have a fitted effect of over 55% in size
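Chicken DT40 Tdp1-/- cells complemented with human TDP1, 400 cells/well, exposed to compounds plus 20 nM camptothecin for at least 48 h at 37 C; viability read as ATP content by CellTiter-Glo luminescence.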
TDP1 block – TDP1 (human) enzyme inhibition; recombinant TDP1, AlphaScreen DNA substrate cleavage; Potency, µM (doses to about 130 µM), for the others: top-dose activity change, negative = inhibition, hits mostly inhibitors; 0.28% of 350,000 active; also: potency is read from the fitted curve at half-maximal effect; nearly all actives have a fitted effect of over 40% in size
Target sequence (Q9NUW8 whole entry, looked up): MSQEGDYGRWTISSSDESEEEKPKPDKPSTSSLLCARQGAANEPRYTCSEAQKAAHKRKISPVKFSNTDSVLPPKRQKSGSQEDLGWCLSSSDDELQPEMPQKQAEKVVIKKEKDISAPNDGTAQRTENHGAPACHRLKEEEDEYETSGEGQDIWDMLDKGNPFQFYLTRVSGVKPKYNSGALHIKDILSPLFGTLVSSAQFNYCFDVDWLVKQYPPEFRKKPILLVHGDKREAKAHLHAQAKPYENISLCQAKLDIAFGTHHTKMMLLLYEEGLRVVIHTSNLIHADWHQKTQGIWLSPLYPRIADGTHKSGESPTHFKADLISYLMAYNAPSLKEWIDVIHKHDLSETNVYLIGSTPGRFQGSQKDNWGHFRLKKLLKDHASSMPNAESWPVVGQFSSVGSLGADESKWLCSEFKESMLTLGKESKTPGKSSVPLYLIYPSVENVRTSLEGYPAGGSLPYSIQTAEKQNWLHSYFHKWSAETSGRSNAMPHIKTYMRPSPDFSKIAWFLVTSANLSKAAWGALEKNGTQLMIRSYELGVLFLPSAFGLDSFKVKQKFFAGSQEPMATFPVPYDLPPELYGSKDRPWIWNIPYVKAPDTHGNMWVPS
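Steps: enzyme plus compound, 15 min RT; add biotin/phosphotyrosine-FITC oligonucleotide (15 nM final), react 5 min; add donor/acceptor beads (10 ug/ml final), 10 min; read AlphaScreen. Tdp1 at 1 nM final.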
Numbers without * were called inactive; ? = inconclusive; / = not tested or not shown; [ ] = another dose, or the depositor's remark. An excerpt weighted towards active compounds, which were near 19% of everything screened. Unless noted, calls follow the shape of the dose curve; as a rule, active = well fitted curve in the direction sought with a large enough effect; inconclusive = small, poorly fitted or top-dose-only effect, or another doubt; inactive = no such curve, though single readings can be large; an effect the other way counts as inactive or inconclusive. % is scaled to controls: 0 for no effect and ±100 for the full control effect.

SMILES | DT40 TDP1 no CPT | ELG1 repair inh | Giardia killer | IL-1B inflam inh | TDP1 cell CPT | TDP1 block
Cc1ccc(S(=O)(=O)N2CCN(c3ccccc3)CC2)cc1C(N)=O | -15.4% | -21.9% | 3.9 | -10.8 | -21.7% | -2.7%
Cc1ccc2c(c1)S/C(=C\c1cccc[n+]1C)N2CCO | 1.64µM* | ? | 1.7 | 17.5 | 1.16µM* | /
COC(=O)c1ccc(OC)c(CN2C(=O)N(c3ccc(C(C)=O)cc3)S(=O)(=O)c3ccccc32)c1 | 16.4µM* | / | / | / | 14.6µM* | 1.5%
Cc1cccc(-c2onc3ccc(C(=O)/C=C/N(C)C)cc23)c1 | 18.4µM* | ? | -28.9 | -7.9 | ? | /
COc1ccc(-c2nc(CNS(=O)(=O)c3cccc(F)c3)cs2)cc1 | 14.6µM* | / | / | / | -76.2% | 5.1%
CC(C)c1nnc(NC(=O)c2nc(S(=O)(=O)Cc3ccc(F)cc3)ncc2Cl)s1 | 4.11µM* | ? | 7.1 | -105.3* | 4.61µM* | 5.4%
CC(OC(=O)c1nccnc1N)C(=O)Nc1ccc(S(=O)(=O)N2CCCC2)cc1 (stereo not given) | 0.7% | 4.4% | -10.0 | -4.6 | -0.4% | 6.6%
CC(C)C(=O)NNC(=O)CSc1nnc(-c2ccccc2)c(-c2ccccc2)n1 | -10.1% | 3.3% | -2.2 | 16.5 | -14.9% | 5.1%
NS(=O)(=O)c1ccc(Sc2nc3ccccc3s2)c([N+](=O)[O-])c1 | 10.3µM* | 17.8% | 20.2 | -99.2* | 9.2µM* | /
Cc1ccc(N=CC=C2OC(C)(C)C(C)(C)O2)c(C)c1 | ? | ? | 1.8 | -15.9 | 1.2% | 8.0%
CCOc1ccccc1N(C)S(=O)(=O)c1ccc2c(c1)CC(C)N2C(=O)C1CC1 (stereo not given) | 16.4µM* | -22.1% | -1.9 | -4.3 | 23.1µM* | 1.6%
CCCCn1c(=N)n(CCOc2ccc(C)cc2)c2ccccc21 | 5.8µM* | ? | -26.6 | / | 4.61µM* | 1.3%
COC(=O)CC1Oc2ccccc2N(Cc2ccccc2)C1=O (stereo not given) | -15.1% | ? | -23.4 | 12.2 | 7.5% | 4.3%
COc1ccc(CNc2nc3ccccc3c3nc(-c4ccccc4)nn23)cc1 | 11.6µM* | / | / | / | -8.5% | -2.9%
CC1=C(C(=O)Nc2ccccc2Br)C2(CCC(C)CC2)OC1=O (stereo not given) | -23.6% | / | / | / | 4.0% | 0.0%
CCOc1c(Br)cc(C(=O)N2CCCN(C)CC2)cc1OC | 17.1% | 1.4% | 4.1 | 32.3 | -0.4% | /
COc1ccc(CC(=O)O/N=C(\N)c2ccccn2)cc1OC | 2.4% | ? | -13.1 | 2.4 | -1.7% | 0.0%
CCN1C[C@@H]2[C@@H]3C(=O)N(Cc4ccccc4)C(=O)[C@@H]3[C@](C)(C1=O)N2C(=O)c1ccccc1 | 3.7% | / | ? | 10.4 | 15.1% | /
CCOc1ccc(Sc2cc(C(=O)NCc3ccc(C)cc3)c3ccccc3n2)cc1 | -22.0% | / | / | / | -23.5% | 2.6%
O=C(Nc1cccnc1)c1ccc(S(=O)(=O)c2ccc(Cl)cc2)cc1 | 23.1µM* | ? | 12.2 | -66.1* | ? | 5.3%
CCOc1ccc(N2CC(NC(=O)c3ccc(S(=O)(=O)N4CCCCC4)cc3)CC2=O)cc1 (stereo not given) | ? | / | / | / | ? | 0.0%
Cc1ccc(C(=O)CSc2ncc3c(n2)-c2ccccc2N(Cc2ccc(Cl)cc2)S3(=O)=O)cc1 | -4.9% | / | / | / | -15.6% | -5.3%
CCOC(=O)C1(c2ccccc2)CCCNC1=O (stereo not given) | ? | / | / | -13.5 | ? | /
CC(NC(=O)c1ccncc1)c1ccc(Br)cc1 (stereo not given) | ? | / | 24.8 | -9.5 | -27.3% | /
COc1ccc(C(=O)N(Cc2ccco2)Cc2ccccc2F)cc1Cl | 16.4µM* | / | / | / | 20.6µM* | 7.0%
SMILES | DT40 TDP1 no CPT | ELG1 repair inh | Giardia killer | IL-1B inflam inh | TDP1 cell CPT | TDP1 block
COc1cc(C(=O)Nc2ccccn2)cc(OC)c1OC | -7.7% | 5.3% | 13.2 | -19.2 | -1.3% | 0.0%
COc1ccc(C(=O)NCC(c2cccs2)S(=O)(=O)c2ccc(C)cc2)cc1 (stereo not given) | 14.6µM* | / | / | / | 23.1µM* | 2.6%
CCN1CCN(C(=O)CN(c2ccc(F)c(Cl)c2)S(C)(=O)=O)CC1 | -28.8% | -18.3% | 11.9 | -11.5 | -9.4% | 0.0%
CCOC(=O)C1=C(C)Nc2sc(C(=O)c3ccc(F)cc3)c(N)c2C1c1ccc(C(=O)OC)cc1 (stereo not given) | 11.6µM* | 5.17µM* | -8.6 | -10.2 | 18.4µM* | 2.6%
O=C(NCCCc1nc2ccccc2[nH]1)c1cccs1 | 11.7% | 18.6% | -27.9 | 9.3 | -6.3% | 0.0%
Cn1c(=O)[nH]c(=O)c2[nH]c(CN3CCN(Cc4ccccc4)CC3)nc21 | 0.1% | -0.4% | -8.4 | -13.3 | 12.7% | /
COc1ccc(C(=O)NN(C)c2nc(C(F)(F)F)nc3ccccc23)cc1 | 0.206µM* | ? | 26.5 | 93.9 | 0.184µM* | 2.7%
CCOc1ccc(N(C)C(=O)C2CCN(S(=O)(=O)c3c(C)noc3/C=C/c3ccc(C)cc3)CC2)cc1 | 5.8µM* | / | / | / | 4.11µM* | 5.3%
CCOC(=O)C1=CCN(S(=O)(=O)c2ccccc2C)C1c1cccc(F)c1 (stereo not given) | 16.4µM* | / | / | 49.8 | ? | /
CCOC(=O)c1sc2nc(C)nc(NCCc3ccccn3)c2c1C | 20.6µM* | 20.6µM* | 2.3 | -54.7* | 20.6µM* | 3.4%
